High-throughput results (PubChem)
MITF primary = MITF inhibitors, primary screen, biochemical, AlphaScreen, human | inhibition, % at 2.6 µM | 650,000 compounds, 0.91% hits | AlphaScreen MITF homodimerization, bead proximity signal; in the data active = inhibition above about 50%;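 also: 0% = vehicle wells with protein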
FBW7 activator = FBW7 E3 ligase activators, primary screen, biochemical, AlphaScreen, human | AlphaScreen FBW7–phospho-cyclin E peptide binding, activator screen | normalized activity (activation), % at 26.1 µM | 650,000 compounds, 0.13% hits | AID 1259310, 2017; in the data active = normalized activity above about 1.9%;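 also: purified mutant Fbw7 with reduced substrate affinity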
GPR151 ag = activators of human GPR151, primary screen, cell-based, PathHunter beta-arrestin, luminescence. PathHunter beta-arrestin GPR151 cells. activation, % at 11.2 µM. 650,000 compounds, 1% hits; in the data active = activation above about 4.9%;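 also: 0% = median of compound wells and 100% = cells with positive control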
Target sequence (Q8TDV0 whole entry, looked up): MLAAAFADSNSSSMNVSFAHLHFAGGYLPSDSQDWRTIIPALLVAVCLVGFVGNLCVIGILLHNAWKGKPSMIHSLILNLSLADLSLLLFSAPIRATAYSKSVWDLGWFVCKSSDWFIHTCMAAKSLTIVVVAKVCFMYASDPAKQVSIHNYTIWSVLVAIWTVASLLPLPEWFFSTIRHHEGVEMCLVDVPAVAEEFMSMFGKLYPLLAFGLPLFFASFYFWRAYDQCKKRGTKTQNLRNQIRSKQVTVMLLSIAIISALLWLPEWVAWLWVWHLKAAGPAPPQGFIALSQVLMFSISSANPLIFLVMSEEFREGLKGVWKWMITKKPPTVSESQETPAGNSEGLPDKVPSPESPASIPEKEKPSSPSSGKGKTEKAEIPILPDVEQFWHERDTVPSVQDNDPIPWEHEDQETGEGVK
TEAD-YAP block = TEAD-YAP interaction inhibition, primary screen, TEAD-YAP interaction inhibitor project, luminescence, HEK-TIYL cells; TEAD-Gal4/YAP UAS-luciferase luminescence; inhibition, % at 9.12 µM; 640,000 compounds, 1.4% hits; in the data active = inhibition above about 32%;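 also: 0% = median of test compound wells and 100% = reference inhibitor wells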
* hit, by the source's call; ! = a repeat was not active. Sampled rows, rich in hits. Any-hit rate of the full collection: about 3.5%.

SMILES	MITF primary	FBW7 activator	GPR151 ag	TEAD-YAP block
O=C1NC(=S)N(c2ccc(F)cc2)C(=O)/C1=C/c1ccco1	63.2*	-1.0	-0.3	-4.8
N#CC(C#N)=Cc1cc(C=C(C#N)C#N)c(O)o1	83.7*	-0.6	0.6	13.7
Clc1ccc(CCNCc2ccccn2)c(Cl)c1	33.0	0.0	-1.1	-5.0
Cc1cccc(OP(N)(=O)Oc2cccc(C)c2)c1	-2.1	-0.1	-1.0	3.4
CN1CC(=O)N2CCN(Cc3ccccn3)C[C@@H]2C1=O	8.3	-0.1	1.8	10.2
Cc1cc([N+](=O)[O-])c2ccccc2[n+]1[O-]	-6.7	-0.3	-1.8	91.7*
CCN(CC)C(=O)c1ccc(NC(=O)c2ccccn2)cc1	-6.5	0.0	-9.6	41.9*
COc1cc([C@@H]2c3cc4c(cc3[C@@H](O)[C@H]3COC(=O)[C@H]23)OCO4)cc(OC)c1O	10.7	0.6	3.5	-9.1
Cc1cc(-n2c(/C=C/c3ccc(F)c(F)c3)nc3ccccc3c2=O)ccc1Br	-13.4	-0.3	-0.6	-1.4
COc1cc([C@@H]2c3cc4c(cc3[C@H](OC(C)=O)[C@H]3COC(=O)[C@@H]23)OCO4)cc(OC)c1OC	-6.1	0.8	3.0	52.0*
CN1CCN(Cc2ccccc2[N+](=O)[O-])CC1	46.8	0.0	-0.2	9.3
C=CCOC(=O)C1C2NC(=S)NC1(C)Oc1c(OCC)cccc12 (stereo not given)	1.9	-0.2	1.0	7.1
C[C@H]1C(=O)O[C@@H]2CCN3CC=C(COC(=O)[C@](C)(O)[C@]1(C)O)[C@H]23	12.2	0.2	-3.5	73.6*!
O=C1NC(=O)N(Cc2ccccc2)C(=O)/C1=C/c1ccc(O)c(O)c1	0.8	0.1	0.3	-10.7
CC[n+]1c(/C=C/N(C)c2ccccc2)sc2ccc(OC)cc21	9.8	0.2	-0.5	79.4*
CN(C)c1ccc(C(O)(c2ccc(N(C)C)cc2)C2CN3CCC2CC3)cc1 (stereo not given)	32.7	-0.1	-0.2	-10.4
O=c1[nH]c(=O)n(-c2ccc(Cl)cc2)c(O)c1C=Nc1cccc(O)c1	10.5	0.0	2.3	2.4
Cc1ccc2c(c1)C1CN(C)CCC1N2C(=S)NC1CCCCC1 (stereo not given)	-16.4	0.1	0.7	4.1
O=C1NC(=S)NC(=O)C1=Cc1ccc(-c2ccc(C(=O)O)cc2)o1	63.4*	0.0	-0.7	-1.0
COc1ccc(CN2CCN(Cc3cccc(C)c3)CC2)cc1	31.4	-0.5	-1.6	4.0
N#CCCn1cc(C(=O)n2nnc3ccccc32)c(-c2ccc([N+](=O)[O-])cc2)n1	13.7	0.4	-0.1	-6.4
CC(C)N(C(=O)CCl)c1ccccc1	-1.7	-0.1	1.2	33.5*
C/C=C(/C)C(=O)O[C@H]1C(C)=C2[C@H]([C@@H]1OC(=O)CCCCCCC)[C@@](C)(OC(C)=O)C[C@H](OC(=O)CCC)[C@@]1(O)[C@H]2OC(=O)[C@@]1(C)O	11.1	0.2	0.1	57.0*
CC1CCCC(N2CCN(C(=O)COc3ccccc3)CC2)C1 (stereo not given)	25.1	-0.1	0.2	3.1
CN1C(=O)NC(=O)/C(=C/c2ccc(Br)o2)C1=O	70.9*	-0.4	0.6	9.7
SMILES	MITF primary	FBW7 activator	GPR151 ag	TEAD-YAP block
O=C(c1cc(-c2ccccc2)on1)N1CCC2(CC1)OCCO2	4.2	0.1	-5.1	-52.1
COc1ccc(OC)c(CN2CCN(Cc3ccccc3)CC2)c1	5.7	0.1	0.0	-4.7
CN1CCN(P2(N3CCN(C)CC3)=NC(C(F)(F)F)=NC(C(F)(F)F)=N2)CC1	10.4	0.0	-1.8	10.5
O=C1NC(=O)N(c2cccc3ccccc23)C(=O)/C1=C\c1ccco1	78.3*	-0.1	-0.4	-3.6
O=C1NC(=S)NC(=O)C1=Cc1ccc(-c2ccc(C(=O)O)c(O)c2)o1	81.9*	-0.3	-0.1	-7.0
O=C(CCl)Nc1ccc(Cl)cc1C(=O)c1ccccc1	9.7	0.2	1.9	35.5*
O=C1NC(=S)N(c2ccc(Cl)cc2)C(=O)/C1=C/c1ccco1	32.9	0.0	-0.6	17.1
C#CCOc1cccc(C=C2C(=O)NC(=S)NC2=O)c1	21.1	0.2	-0.7	0.3
O=[N+]([O-])c1ccc(CN2CCN(c3ccccc3F)CC2)cc1	20.5	0.0	1.3	-7.9
CCOc1ccc(N2C(=O)/C(=C/c3ccc(Br)o3)C(=O)NC2=S)cc1	79.4*	-0.2	-1.6	9.8
CC(C#N)CN1CC2(C)CC1CC(C)(C)C2 (stereo not given)	38.5	0.1	-0.3	-1.1
CC1CCC(C(C)C)C(OC(=O)Cn2c(COc3ccccc3)[n+](C)c3ccccc32)C1 (stereo not given)	-10.8	0.0	1.5	37.0*
O=C1NC(=S)N(c2ccccc2)C(=O)/C1=C\C=C\c1ccco1	74.9*	-0.8	-0.6	-2.5
O=C(c1noc2c1COc1ccccc1-2)N1CCC2(CC1)OCCO2	10.1	0.9	-5.7	74.9*
O=C1NC(=S)NC(=O)C1=Cc1ccc(-c2ccc(Cl)c(C(=O)O)c2)o1	69.2*	-1.5	1.0	-5.7
Cc1cc(C)n2nc3c(c(C)cc(C)[n+]3-c3ccccc3)c2n1	15.7	0.3	0.9	33.4*
N#CC1=C2SCC(O)(c3ccco3)N2C(=O)CC1c1ccccc1F (stereo not given)	9.0	0.7	1.7	41.1*
O=C(Oc1cccc2ccccc12)N1CCOCC1	-7.5	-0.1	-0.5	-1.4
CCN(CC)C(=O)c1ccc(NC(=O)CN2CCCCC2)cc1	12.2	0.1	-1.4	-3.0
O=C(c1ccccc1Cl)c1cc([N+](=O)[O-])ccc1-n1cccc1	8.8	-0.1	0.7	51.1*
N/C(=N\[N+](=O)[O-])N/N=C/c1ccc(O)c(O)c1	87.1*	0.5	-4.7	-5.3
COc1ccc(/C=N/N=C(\N)N[N+](=O)[O-])cc1	-16.6	-0.2	0.8	-11.7
COC1=CC(=O)O[C@H](/C=C/c2ccc3c(c2)OCO3)C1	0.6	0.7	0.6	77.9*
O=C1NC(=O)C(=Cc2ccc([N+](=O)[O-])o2)C(=O)N1	79.1*	-1.2	1.8	4.4
O=C1NC(=S)N(c2cccc(F)c2)C(=O)/C1=C/c1ccc(Br)o1	83.7*	-0.1	-1.0	4.1
COc1cccc(CN2CCN(Cc3cccc(OC)c3)CC2)c1	6.6	0.0	0.1	-2.7
CCOC(=O)c1cccc(NC(=O)CCc2nc(C3=CCN(C)CC3)no2)c1	8.6	1.3	2.3	11.6
